Source: the supplement of paper PMC8728848
The entries come from a sample that favours the strongest signals as a whole.

Tests used:
Test in all cases: glycan array binding signal (z-score within array); higher = stronger binding
Conditions in all cases: glycan notation: IUPAC condensed, linker removed
[1] = target: Fuc(a1-2)Gal(b1-3)GalNAc(a1-3)[Fuc(a1-2)]Gal(b1-4)GlcNAc
Outline: (§1)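 Glycan array data were curated from 3228 arrays in the Consortium for Functional Glycomics database and kept only where the protein sequence was available. Glycan names were converted to IUPAC-condensed notation, and columns mapping to the same glycan were averaged. The binding signal is a within-array Z-score, averaged across arrays of the same protein sequence at different concentrations or buffers and across linkers. Negative Z-scores can be read as non-binding.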

[2] = target: Fuc(a1-2)Gal(b1-3)GlcNAc(b1-3)GalNAc
Outline: as §1

[3] = target: Fuc(a1-2)Gal(b1-3)GlcNAc(b1-3)[Neu5Ac(a2-6)Gal(b1-4)GlcNAc(b1-6)]Gal(b1-4)Glc
Outline: as §1

[4] = target: Fuc(a1-2)Gal(b1-3)[Fuc(a1-4)]GlcNAc
Outline: as §1

[5] = target: Fuc(a1-2)Gal(b1-4)GlcNAc(b1-2)Man(a1-3)[Fuc(a1-2)Gal(b1-4)GlcNAc(b1-2)Man(a1-6)]Man(b1-4)GlcNAc(b1-4)[Fuc(a1-6)]GlcNAc
Outline: as §1

[6] = target: Fuc(a1-2)Gal(b1-4)GlcNAc(b1-2)[Fuc(a1-2)Gal(b1-4)GlcNAc(b1-4)]Man(a1-3)[Fuc(a1-2)Gal(b1-4)GlcNAc(b1-2)Man(a1-6)]Man(b1-4)GlcNAc(b1-4)GlcNAc
Outline: as §1

[7] = target: Fuc(a1-2)Gal(b1-4)GlcNAc(b1-3)Gal(b1-4)GlcNAc(b1-2)Man(a1-3)[Fuc(a1-2)Gal(b1-4)GlcNAc(b1-3)Gal(b1-4)GlcNAc(b1-2)Man(a1-6)]Man(b1-4)GlcNAc(b1-4)GlcNAc
Outline: as §1

[8] = target: Fuc(a1-2)Gal(b1-4)GlcNAc6S
Outline: as §1

[9] = target: Fuc(a1-2)Gal(b1-4)[Fuc(a1-3)]GlcNAc(b1-3)Gal(b1-4)[Fuc(a1-3)]GlcNAc
Outline: as §1

[10] = target: Fuc(a1-2)Gal(b1-4)[Fuc(a1-3)]GlcNAc(b1-3)Gal(b1-4)[Fuc(a1-3)]GlcNAc(b1-3)Gal(b1-4)[Fuc(a1-3)]GlcNAc
Outline: as §1

Fuc(a1-2)[Gal(a1-3)]Gal = target: Fuc(a1-2)[Gal(a1-3)]Gal
Outline: as §1

[11] = target: Fuc(a1-2)[Gal(a1-3)]Gal(b1-3)GlcNAc(b1-6)GalNAc
Outline: as §1

[12] = target: Fuc(a1-2)[Gal(a1-3)]Gal(b1-4)GlcNAc
Outline: as §1

[13] = target: Fuc(a1-2)[GalNAc(a1-3)]Gal(b1-3)GlcNAc(b1-6)GalNAc
Outline: as §1

[14] = target: Fuc(a1-2)[GalNAc(a1-3)]Gal(b1-4)GlcNAc(b1-3)Gal(b1-4)GlcNAc(b1-3)Gal(b1-4)GlcNAc
Outline: as §1

[15] = target: Fuc(a1-3)[Gal(b1-4)]GlcNAc(b1-3)Gal(b1-4)[Fuc(a1-3)]GlcNAc(b1-3)Gal(b1-4)[Fuc(a1-3)]GlcNAc
Outline: as §1

[16] = target: Fuc(a1-3)[GalNAc(b1-4)]GlcNAc
Outline: as §1

Gal(a1-3)Gal = target: Gal(a1-3)Gal
Outline: as §1

[17] = target: Gal(a1-3)Gal(b1-3)[Fuc(a1-4)]GlcNAc(b1-2)Man(a1-3)[Gal(a1-3)Gal(b1-3)[Fuc(a1-4)]GlcNAc(b1-2)Man(a1-6)]Man(b1-4)GlcNAc(b1-4)GlcNAc
Outline: as §1

Gal(a1-4)Gal(b1-4)Glc = target: Gal(a1-4)Gal(b1-4)Glc
Outline: as §1

[18] = target: Gal(a1-4)Gal(b1-4)GlcNAc(b1-3)Gal(b1-4)Glc
Outline: as §1

Gal(b1-3)Gal(b1-4)GlcNAc = target: Gal(b1-3)Gal(b1-4)GlcNAc
Outline: as §1

[19] = target: Gal(b1-3)GalNAc(a1-3)[Fuc(a1-2)]Gal(b1-4)Glc
Outline: as §1

[20] = target: Gal(b1-3)GlcNAc(b1-2)Man(a1-3)[Gal(b1-3)GlcNAc(b1-2)Man(a1-6)]Man(b1-4)GlcNAc(b1-4)[Fuc(a1-6)]GlcNAc
Outline: as §1

[21] = target: Gal(b1-3)GlcNAc(b1-2)Man(a1-3)[GlcNAc(b1-4)][Gal(b1-3)GlcNAc(b1-2)Man(a1-6)]Man(b1-4)GlcNAc(b1-4)GlcNAc
Outline: as §1

Gal(b1-4)GlcNAc(b1-2)Man = target: Gal(b1-4)GlcNAc(b1-2)Man
Outline: as §1

[22] = target: Gal(b1-4)GlcNAc(b1-2)Man(a1-3)[GlcNAc(b1-2)Man(a1-6)]Man(b1-4)GlcNAc(b1-4)GlcNAc
Outline: as §1

[23] = target: Gal(b1-4)GlcNAc(b1-3)Gal(b1-3)GalNAc
Outline: as §1

Gal3S6S(b1-4)GlcNAc = target: Gal3S6S(b1-4)GlcNAc
Outline: as §1

[24] = target: GalNAc(b1-4)GlcNAc(b1-3)GalNAc(b1-4)GlcNAc
Outline: as §1

GlcA(b1-3)Gal = target: GlcA(b1-3)Gal
Outline: as §1

[25] = target: GlcNAc(a1-4)Gal(b1-4)GlcNAc(b1-3)Gal(b1-4)Glc
Outline: as §1

[26] = target: GlcNAc(b1-2)Man(a1-3)[GlcNAc(b1-4)][GlcNAc(b1-2)Man(a1-6)]Man(b1-4)GlcNAc(b1-4)GlcNAc
Outline: as §1

[27] = target: GlcNAc(b1-2)[GlcNAc(b1-6)]Man(a1-6)[GlcNAc(b1-2)Man(a1-3)]Man(b1-4)GlcNAc(b1-4)[Fuc(a1-6)]GlcNAc
Outline: as §1

[28] = target: GlcNAc(b1-3)Gal(b1-4)GlcNAc(b1-3)Gal(b1-4)GlcNAc(b1-2)Man(a1-3)[GlcNAc(b1-3)Gal(b1-4)GlcNAc(b1-3)Gal(b1-4)GlcNAc(b1-2)Man(a1-6)]Man(b1-4)GlcNAc(b1-4)GlcNAc
Outline: as §1

GlcNAc(b1-3)Man = target: GlcNAc(b1-3)Man
Outline: as §1

Kdn(a2-3)Gal(b1-4)GlcNAc = target: Kdn(a2-3)Gal(b1-4)GlcNAc
Outline: as §1

[29] = target: Man(a1-2)Man(a1-3)[Man(a1-2)Man(a1-6)]Man(a1-6)[Man(a1-2)Man(a1-2)Man(a1-3)]Man
Outline: as §1

[30] = target: Neu5Ac(a2-3)Gal(b1-3)GalNAc
Outline: as §1

[31] = target: Neu5Ac(a2-3)Gal(b1-3)[Fuc(a1-4)]GlcNAc(b1-3)Gal(b1-3)[Fuc(a1-4)]GlcNAc
Outline: as §1

[32] = target: Neu5Ac(a2-3)Gal(b1-3)[Neu5Ac(a2-6)]GalNAc
Outline: as §1

[33] = target: Neu5Ac(a2-3)Gal(b1-4)GlcNAc(b1-3)Gal(b1-4)GlcNAc(b1-3)[Neu5Ac(a2-3)Gal(b1-4)GlcNAc(b1-3)Gal(b1-4)GlcNAc(b1-6)]GalNAc
Outline: as §1

[34] = target: Neu5Ac(a2-3)Gal(b1-4)GlcNAc(b1-3)[Neu5Ac(a2-3)Gal(b1-4)GlcNAc(b1-6)]GalNAc
Outline: as §1

[35] = target: Neu5Ac(a2-3)Gal(b1-4)[Fuc(a1-3)]GlcNAc(b1-6)[Neu5Ac(a2-3)Gal(b1-3)]GalNAc
Outline: as §1

[36] = target: Neu5Ac(a2-3)Gal(b1-4)[Fuc(a1-3)]GlcNAc6S
Outline: as §1

[37] = target: Neu5Ac(a2-3)GalNAc(b1-4)GlcNAc
Outline: as §1

[38] = target: Neu5Ac(a2-6)Gal(b1-4)GlcNAc
Outline: as §1

[39] = target: Neu5Ac(a2-6)Gal(b1-4)GlcNAc(b1-2)Man(a1-3)[Neu5Ac(a2-3)Gal(b1-4)GlcNAc(b1-2)Man(a1-6)]Man(b1-4)GlcNAc(b1-4)GlcNAc
Outline: as §1

B1: LecB PA14 (Pseudomonas aeruginosa) (protein)
chain: MATQGVFTLPANTQFGVTAFANSAGTQTVNVQVNNETVATFTGQSTNNAIIGSKVLNSGGGGKVQILVSVNGRSSDLVSAQVILANELNFALVGSEDSTDNDYNDAVVVINWPLG
glycan array binding signal (z-score) [1]: 0.586 | glycan array binding signal (z-score) [2]: 0.422 | glycan array binding signal (z-score) [3]: 0.308 | glycan array binding signal (z-score) [4]: 2.93 | glycan array binding signal (z-score) [5]: 2.75 | glycan array binding signal (z-score) [6]: 4.68 | glycan array binding signal (z-score) [7]: 7.45 | glycan array binding signal (z-score) [8]: -0.469 | glycan array binding signal (z-score) [9]: 10.2 | glycan array binding signal (z-score) [10]: 7.29 | glycan array binding signal (z-score) (Fuc(a1-2)[Gal(a1-3)]Gal): -0.002 | glycan array binding signal (z-score) [11]: -0.543 | glycan array binding signal (z-score) [12]: -0.7 | glycan array binding signal (z-score) [13]: -0.191 | glycan array binding signal (z-score) [14]: -0.182 | glycan array binding signal (z-score) [15]: 4.17 | glycan array binding signal (z-score) [16]: 5.42 | glycan array binding signal (z-score) (Gal(a1-3)Gal): -0.72 | glycan array binding signal (z-score) [17]: 2.54 | glycan array binding signal (z-score) (Gal(a1-4)Gal(b1-4)Glc): -0.633 | glycan array binding signal (z-score) [18]: 0.061 | glycan array binding signal (z-score) (Gal(b1-3)Gal(b1-4)GlcNAc): -0.517 | glycan array binding signal (z-score) [19]: -0.227 | glycan array binding signal (z-score) [20]: 0.647 | glycan array binding signal (z-score) [21]: 0.447 | glycan array binding signal (z-score) (Gal(b1-4)GlcNAc(b1-2)Man): -0.837 | glycan array binding signal (z-score) [22]: 0.016 | glycan array binding signal (z-score) [23]: -0.179 | glycan array binding signal (z-score) (Gal3S6S(b1-4)GlcNAc): -0.745 | glycan array binding signal (z-score) [24]: -0.272 | glycan array binding signal (z-score) (GlcA(b1-3)Gal): 0.136 | glycan array binding signal (z-score) [25]: -0.506 | glycan array binding signal (z-score) [26]: -0.629 | glycan array binding signal (z-score) [27]: -0.125 | glycan array binding signal (z-score) [28]: 0.43 | glycan array binding signal (z-score) (GlcNAc(b1-3)Man): -0.123 | glycan array binding signal (z-score) (Kdn(a2-3)Gal(b1-4)GlcNAc): -0.618 | glycan array binding signal (z-score) [29]: 5.22 | glycan array binding signal (z-score) [30]: -0.314 | glycan array binding signal (z-score) [31]: 3.3 | glycan array binding signal (z-score) [32]: -0.618 | glycan array binding signal (z-score) [33]: -0.427 | glycan array binding signal (z-score) [34]: -0.521 | glycan array binding signal (z-score) [35]: -0.054 | glycan array binding signal (z-score) [36]: 0.335 | glycan array binding signal (z-score) [37]: -0.298 | glycan array binding signal (z-score) [38]: -0.39 | glycan array binding signal (z-score) [39]: -0.741
